Source: PubChem BioAssay (NCATS)
Results filed as inconclusive are left out. The source made the active and inactive calls. The call rests on the fitted dose curve; in most records, active means well fitted curve in the direction sought with a large enough effect; inconclusive means small, poorly fitted or top-dose-only effect, or another doubt; inactive means no such curve, though single readings can be large; an effect the other way counts as inactive or inconclusive.

What was measured:
[1] = test system: Zika virus NS2B-NS3 protease (linked construct); assay: 384 well plate NINDS Rhodamine confirmatory qHTS for Zika virus inhibitors (AID 1347164); conditions: rhodamine-110 peptide substrate fluorescence;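 further: fluorescence from protease cleavage of Ac-LKRR-rhodamine 110 substrate; potency means the concentration at half of the fitted maximal effect; nearly all actives have a fitted effect of over 65% in size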
Procedure, shortened: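 Linked protease at a final 5 nM, 30 nM or 60 nM was preincubated ~15 min with compounds, then given 10 microM Ac-LKRR-Rhodamine 110. Fluorescence (ex 485/em 538 nm) after 25 min in the dark at room temperature.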

[2] = Vero cells viability qHTS for Zika virus inhibitors (AID 1347167); further: on the % scale 0 is the no-effect control and ±100 the full control effect
Procedure, shortened: (§1)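 Luminescent ATP readout (CellTiter Glo) after 30 min at 37 degrees C gives viability; cells in DMEM + 4% FBS were treated 24 to 48 hours with compound, following overnight attachment.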

[3] = HepG2 cells viability qHTS for Zika virus inhibitors (AID 1347168); further: on the % scale 0 is the no-effect control and ±100 the full control effect
Procedure, shortened: as §1

[4] = Tertiary RLuc qRT-PCR qHTS assay for Zika virus inhibitors (AID 1347169); further: top concentration of the series differs between compounds; on the % scale 0 is the no-effect control and ±100 the full control effect; nearly all actives have a fitted effect of over 55% in size
Procedure, shortened: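 Vero cells (1,000 per well) plated overnight at 37 degrees C, treated with compound in DMSO, then infected with recombinant ZIKV-RLuc (Cambodian) at MOI 1-2 for 48-72 hrs. Live-cell Renilla luciferase substrate added; luminescence read after 1-1.5 hrs.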

[5] = qHTS to identify inhibitors of the type 1 interferon - major histocompatibility complex class I in skeletal muscle: primary screen against the NCATS Pharmaceutical Collection (AID 1347407);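 further: luminescence of HiBiT knocked into endogenous HLA-B as interferon-induced MHC class I level; on the % scale 0 is the no-effect control and ±100 the full control effect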
Procedure, shortened: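 Immortalized human myoblasts (C25cl48) with HiBiT knocked into endogenous HLA-B*08:01 were stimulated with 4 ng/ml IFN-beta and treated with compounds (8-point, 1:5, top 46 uM final) for 24 h at 37 C; HiBiT lytic luminescence read.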

[6] = Primary qHTS for inhibitors of La Crosse Virus (LACV) - induced cell death in SH-SY5Y cells (AID 1508616);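 further: top concentration of the series differs between compounds; 0% = infected DMSO wells and 100% = uninfected DMSO wells; higher means more rescue of cells from virus-induced death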
Procedure, shortened: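 SH-SY5Y, 6000 cells/well; cpd via pin tool in DMSO; LACV 0.01 MOI; 6 d 37C 5% CO2; ATPLite, 5 min RT; luminescence normalized to ±virus DMSO controls.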

[7] = target: Lysine-specific demethylase 5B (Homo sapiens) (UniProt Q9UGL1); assay: Optimization screen for KDM5B Histone Demethylases FDH coupled qHTS against the LOPAC library (AID 1347166); further: 0% is about no effect
Lysine-specific demethylase 5B (Homo sapiens), sequence (Q9UGL1 whole entry, looked up): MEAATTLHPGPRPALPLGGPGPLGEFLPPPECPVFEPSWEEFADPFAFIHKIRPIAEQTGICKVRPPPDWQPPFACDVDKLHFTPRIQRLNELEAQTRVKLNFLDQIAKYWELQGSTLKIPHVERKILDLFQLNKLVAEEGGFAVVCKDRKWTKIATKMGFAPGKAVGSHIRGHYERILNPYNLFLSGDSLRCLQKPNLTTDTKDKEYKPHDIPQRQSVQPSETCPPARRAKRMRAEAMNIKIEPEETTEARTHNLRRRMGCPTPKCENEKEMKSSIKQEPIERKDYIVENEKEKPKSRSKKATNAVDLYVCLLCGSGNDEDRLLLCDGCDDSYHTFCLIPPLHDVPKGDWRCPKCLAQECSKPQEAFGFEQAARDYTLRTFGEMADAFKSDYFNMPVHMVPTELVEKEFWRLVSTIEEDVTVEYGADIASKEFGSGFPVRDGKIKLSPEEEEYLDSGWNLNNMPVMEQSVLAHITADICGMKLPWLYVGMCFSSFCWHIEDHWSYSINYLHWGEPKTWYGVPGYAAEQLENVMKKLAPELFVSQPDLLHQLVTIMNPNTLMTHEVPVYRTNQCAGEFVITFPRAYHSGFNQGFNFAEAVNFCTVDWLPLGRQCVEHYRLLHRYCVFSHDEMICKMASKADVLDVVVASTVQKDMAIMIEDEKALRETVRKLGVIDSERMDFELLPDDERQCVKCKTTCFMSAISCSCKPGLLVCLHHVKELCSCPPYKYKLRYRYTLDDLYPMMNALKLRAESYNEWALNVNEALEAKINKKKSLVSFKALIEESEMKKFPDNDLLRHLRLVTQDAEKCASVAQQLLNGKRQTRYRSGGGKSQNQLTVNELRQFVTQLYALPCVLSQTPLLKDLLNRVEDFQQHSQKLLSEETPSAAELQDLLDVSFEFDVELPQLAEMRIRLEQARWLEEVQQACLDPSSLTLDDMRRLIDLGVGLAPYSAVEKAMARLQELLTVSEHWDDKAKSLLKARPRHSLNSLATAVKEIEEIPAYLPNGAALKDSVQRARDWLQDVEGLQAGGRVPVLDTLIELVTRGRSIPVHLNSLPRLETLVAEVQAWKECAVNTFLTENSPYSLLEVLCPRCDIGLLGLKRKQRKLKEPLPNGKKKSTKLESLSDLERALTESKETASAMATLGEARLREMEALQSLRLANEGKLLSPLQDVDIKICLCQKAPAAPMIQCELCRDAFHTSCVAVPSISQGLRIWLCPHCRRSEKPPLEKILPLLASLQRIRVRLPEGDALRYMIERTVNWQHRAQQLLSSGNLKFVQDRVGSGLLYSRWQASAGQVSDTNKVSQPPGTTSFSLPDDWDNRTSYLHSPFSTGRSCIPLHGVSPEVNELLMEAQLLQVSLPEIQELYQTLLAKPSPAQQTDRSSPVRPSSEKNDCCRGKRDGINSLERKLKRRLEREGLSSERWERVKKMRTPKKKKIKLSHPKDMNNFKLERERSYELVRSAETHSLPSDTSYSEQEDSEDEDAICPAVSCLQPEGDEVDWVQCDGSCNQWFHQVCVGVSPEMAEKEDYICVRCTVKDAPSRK
Procedure, shortened: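 KDM5BDeltaAP (200nM final) in 50mM HEPES pH 7.5, 0.01% Tween-20 was preincubated with compound for 10 min at room temperature. A substrate mix of 12.5uM H3K4Me3, 25uM a-ketoglutarate, ascorbate, Fe2+, NAD+ and formaldehyde dehydrogenase was then added. NADH fluorescence (340/450 nm) was read initially and after 30 min.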

[8] = qHTS to identify inhibitors of the type 1 interferon - major histocompatibility complex class I in skeletal muscle: primary screen against the NCATS LOPAC collection (AID 1347405);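 further: lytic HiBiT luminescence reporting HLA-B protein level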; further: potency means the concentration at half of the fitted maximal effect
Procedure, shortened: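 First, engineered myoblasts carrying HLA-B-HiBiT were seeded in medium lacking dexamethasone with 4 ng/ml IFN-beta. After 1 hr, compounds were pinned in (top 46 uM final, 7 points). After 24 hrs at 37 C, luminescence was measured following 10 min lysis.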

[9] = qHTS for inhibitors of adenylyl cyclases using a fission yeast platform: a pilot screen against the NCATS LOPAC library (AID 1347410);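 further: plate controls were DMSO vehicle for no effect and DPI positive control for full effect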
Procedure, shortened: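 S. pombe CHP2027 (AC9-GNAS-PDE4D2) carrying a PKA-repressed fbp1-GFP reporter was exposed to LOPAC compounds (final up to 57 µM) for 18 h at 30C in the dark, in EMM with histidine, lysine and uracil; GFP gain-of-signal read by laser scanning cytometry.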

[10] = target: Protein phosphatase 1D (Homo sapiens) (UniProt O15297); assay: RapidFire Mass Spectrometry qHTS Assay for Modulators of WT P53-Induced Phosphatase 1 (WIP1) (AID 1347424);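 further: amount of dephosphorylated VEPPL-S-QETFS peptide product formed by WIP1; series mostly up to about 63 µM; plate controls were DMSO wells for no effect and GSK830371 inhibitor control at 10 µM for full effect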
Protein phosphatase 1D (Homo sapiens), sequence (O15297 whole entry, looked up): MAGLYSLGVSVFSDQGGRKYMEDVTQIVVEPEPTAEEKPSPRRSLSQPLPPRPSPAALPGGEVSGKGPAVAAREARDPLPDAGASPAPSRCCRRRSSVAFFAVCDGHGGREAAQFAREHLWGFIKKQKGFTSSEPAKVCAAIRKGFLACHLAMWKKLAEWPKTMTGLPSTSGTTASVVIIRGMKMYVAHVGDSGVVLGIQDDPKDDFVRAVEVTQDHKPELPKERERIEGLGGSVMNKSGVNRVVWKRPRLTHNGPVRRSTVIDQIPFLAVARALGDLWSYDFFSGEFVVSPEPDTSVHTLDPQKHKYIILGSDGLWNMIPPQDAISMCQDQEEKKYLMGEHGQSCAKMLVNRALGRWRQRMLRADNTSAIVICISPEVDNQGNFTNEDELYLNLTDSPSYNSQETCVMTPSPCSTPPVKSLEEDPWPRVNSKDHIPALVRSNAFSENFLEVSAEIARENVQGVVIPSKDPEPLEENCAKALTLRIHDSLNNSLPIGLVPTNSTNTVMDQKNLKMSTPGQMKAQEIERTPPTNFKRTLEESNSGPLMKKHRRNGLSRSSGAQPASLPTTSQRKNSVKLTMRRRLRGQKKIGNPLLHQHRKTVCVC
Procedure, shortened: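 RapidFire mass spectrometry measured dephosphorylated peptide after 5 min room-temperature reaction of 2 uM VEPPL-pS-QETFS with 10 nM WIP1 (50 mM Tris-HCl pH 7.5, 30 mM MgCl2, 0.1 mM EGTA, BSA), following 1 hr compound preincubation; 1 uM isotope-labelled product standard.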

[11] = target: Protein phosphatase 1D (Homo sapiens) (UniProt O15297); assay: Rhodamine-PBP qHTS Assay for Modulators of WT P53-Induced Phosphatase 1 (WIP1) (AID 1347425); further: % of control where 0% means no effect
Procedure, shortened: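 5 nM WIP1 + 10 uM Rh-PBP, 50 mM Tris pH 7.5, 30 mM MgCl2, 1 mM TCEP, 0.1 mM EGTA, BSA; cpds pinned, 1 hr RT; + 10 uM phosphopeptide; fluorescence 1-min reads x 11 min; delta = f1 - f0.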

[12] = target: Single-stranded DNA cytosine deaminase (Homo sapiens) (UniProt Q9GZX7); assay: Validation qHTS assay for inhibitors of Activation Induced Cytidine Deaminase (AID): AID signal (AID 1347429); further: on the % scale 0 is the no-effect control and ±100 the full control effect
Single-stranded DNA cytosine deaminase (Homo sapiens), sequence (Q9GZX7 whole entry, looked up): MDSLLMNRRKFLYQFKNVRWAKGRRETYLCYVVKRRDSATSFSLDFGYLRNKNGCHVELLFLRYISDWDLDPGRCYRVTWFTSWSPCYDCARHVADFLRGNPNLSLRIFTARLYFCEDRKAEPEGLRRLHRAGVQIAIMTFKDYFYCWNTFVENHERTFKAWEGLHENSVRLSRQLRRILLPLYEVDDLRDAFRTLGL
Procedure, shortened: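 Steps: dispense AID with UDG; pin-transfer compound up to 114 uM final; add DJC20/DJC23 substrate and hold 4 hr at room temperature; add NaOH, hold 30 min; read FRET signal (540/590 nm).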

[13] = target: Calcium and integrin-binding protein 1 (Homo sapiens) (UniProt Q99828); assay: Validation qHTS for Identification of Calcium Integrin Binding protein 1 (CIB1) Competitor (AID 1508618); further: on the % scale 0 is the no-effect control and ±100 the full control effect
Calcium and integrin-binding protein 1 (Homo sapiens), sequence (Q99828 whole entry, looked up): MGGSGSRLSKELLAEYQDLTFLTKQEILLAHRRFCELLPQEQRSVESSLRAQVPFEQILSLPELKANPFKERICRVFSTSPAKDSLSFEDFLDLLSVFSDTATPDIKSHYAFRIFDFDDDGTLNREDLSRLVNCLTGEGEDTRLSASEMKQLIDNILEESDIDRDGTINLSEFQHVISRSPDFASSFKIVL
Procedure, shortened: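 Displacement of FITC-alphaIIb peptide (100 nM) from CIB1-GST (1 uM) is monitored by polarization in quantitative HTS format; buffer carries 5 mM CaCl2 and 125 mM NaCl at pH 7.4, incubations are at room temperature.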

[14] = target: Calcium and integrin-binding protein 1 (Homo sapiens) (UniProt Q99828); assay: Primary qHTS for Identification of Calcium Integrin Binding Protein 1 (CIB1) Competitor (AID 1508620)
Procedure, shortened: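 CIB1-GST (1 uM final) and compound incubated 15 min at room temperature before adding FITC-alphaIIb peptide tracer (100 nM final). Competition for binding read by fluorescence polarization (ex 480, em 540) after another 15 min at room temperature.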

[15] = Validation qHTS assay for inhibitors of Activation Induced Cytidine Deaminase (AID): UDG Counterscreen signal (AID 1347427); further: potency means the concentration at half of the fitted maximal effect
Procedure, shortened: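 Fluorescence at 560 nm excitation, 665 nm emission reports UDG signal after 250 mM NaOH (2x) addition and 30 min. Enzymes (AID 1 uM, UDG 2 U/mL, at 4/3x) preincubated 10 min with compound, then 4 h with 4x 250 nM DJC20/DJC23 substrate at room temperature.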

[16] = Confirmatory qHTS for small molecule stabilizers of the endoplasmic reticulum resident proteome: Secreted ER Calcium Modulated Protein (SERCaMP) assay (AID 1508628); further: nearly all actives have a fitted effect of over 40% in size; further: potency means the concentration at half of the fitted maximal effect
Procedure, shortened: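 Reporter secretion upon ER calcium depletion (100 nM thapsigargin, 4 h, 37C) is measured as medium luminescence with coelenterazine, after 16 h compound pretreatment of SH-SY5Y-GLuc-SERCaMP cells; primary at three concentrations up to 38.3 uM, follow-up at 11 (up to 76.6 uM).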

[17] = Cell Viability qHTS for small molecule stabilizers of the endoplasmic reticulum resident proteome (AID 1508629); conditions: cell viability counter-screen, 100 nM thapsigargin for final 4 h;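 further: compound exposure about 46 h in total before the viability read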; further: potency means the concentration at half of the fitted maximal effect
[18] = qHTS to identify inhibitors of the type 1 interferon - major histocompatibility complex class I in skeletal muscle: primary screen against the NCATS Mechanism Interrogation Plate v5.0 (MIPE) Libary (AID 1347411);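 further: plate controls were vehicle for no effect and reference inhibitor for full effect; nearly all actives have a fitted effect of over 65% in size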
Procedure, shortened: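 Seed engineered human myoblasts (HLA-B HiBit) in medium without dexamethasone containing 4 ng/ml IFN-beta; after 1 hr add compound titrations (top 46 uM final). Incubate 24 hrs at 37 C, lyse 10 min with HiBiT reagent, read luminescence.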

[19] = Counterscreen qHTS for small molecule stabilizers of the endoplasmic reticulum resident proteome: GLuc-NoTag assay (AID 1508627);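 further: series mostly up to about 76 µM; 0% = thapsigargin alone and -100% = DMSO vehicle control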
Procedure, shortened: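 Counterscreen line: SH-SY5Y-GLuc-NoTag cells, treated with compound 19 hr before a 4 hr, 100 nM thapsigargin calcium depletion. Secreted Gaussia luciferase in the medium was measured by luminescence after coelenterazine was added (0.07x final), with cells unlysed.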

[20] = target: Calcium and integrin-binding protein 1 (Homo sapiens) (UniProt Q99828); assay: Confirmatory qHTS for Identification of Calcium Integrin Binding Protein 1 (CIB1) Competitor (AID 1508617); further: potency means the concentration at half of the fitted maximal effect; nearly all actives have a fitted effect of over 65% in size
Procedure, shortened: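 Confirmatory qHTS measures displacement of a FITC-alphaIIb peptide (100 nM) from CIB1-GST (1 uM) by fluorescence polarization. Calcium-containing HEPES buffer, pH 7.4; two 15 min room-temperature incubations.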

CC(C)(O)c1ccccc1CC[C@@H](SCC1(CC(=O)O)CC1)c1cccc(/C=C/c2ccc3ccc(Cl)cc3n2)c1
active: Potency [1] 112 µM
inactive: Potency [2] | outcome [3] | Potency [4] | Potency [5] | outcome [6]

COCCOC(=O)C1=C(C)NC(C)=C(C(=O)OC/C=C/c2ccccc2)C1c1cccc([N+](=O)[O-])c1 (centres undefined)
active: Potency [8] 22.4 µM
inactive: outcome [7] | outcome [9] | outcome [10] | outcome [11] | Potency [12] | outcome [6] | outcome [13] | outcome [14]

CCN(CC)CCNC(=O)c1cc(Cl)c(N)cc1OC
inactive: outcome [7] | Potency [8] | Potency [5] | outcome [9] | outcome [10] | outcome [11] | Potency [12] | outcome [6] | outcome [13] | outcome [14]

COc1ccc(Cl)cc1C(=O)NCCc1ccc(S(=O)(=O)NC(=O)NC2CCCCC2)cc1
inactive: outcome [7] | Potency [8] | Potency [5] | outcome [9] | Potency [12] | outcome [6] | outcome [14]

N=c1c[n+](N2CCOCC2)[n-]o1
inactive: outcome [7] | Potency [8] | outcome [9] | Potency [12] | outcome [6] | outcome [13]

CC(C)(C)[C@]1(O)CCN2C[C@H]3c4ccccc4CCc4cccc(c43)[C@@H]2C1
active: Potency [16] 12.6 µM
inactive: outcome [7] | Potency [8] | outcome [9] | Potency [15] | Potency [12] | outcome [6] | outcome [13] | max response [17] 16.4%

NC(=O)c1ncn([C@@H]2O[C@H](CO)[C@@H](O)[C@H]2O)n1
inactive: outcome [7] | Potency [8] | Potency [5] | outcome [9] | Potency [18] | outcome [10] | outcome [11] | Potency [12] | outcome [6] | outcome [13] | outcome [14]

CCN(CC)C(C)CN1c2ccccc2Sc2ccccc21 (centres undefined)
inactive: outcome [7] | Potency [8] | Potency [5] | outcome [9] | outcome [10] | Potency [12] | outcome [6] | outcome [13] | outcome [14]

C#CCN(C)Cc1ccccc1
inactive: outcome [7] | Potency [8] | outcome [9] | outcome [10] | outcome [11] | Potency [12] | outcome [6] | outcome [13] | outcome [14]

Nc1cc(=O)[nH]c(N)n1
inactive: outcome [7] | Potency [8] | Potency [5] | outcome [9] | outcome [10] | outcome [11] | Potency [12] | outcome [6] | outcome [13] | outcome [14]

CC(C(O)c1ccc(O)cc1)N1CCC(Cc2ccccc2)CC1 (centres undefined)
inactive: outcome [7] | Potency [8] | Potency [5] | outcome [9] | outcome [10] | Potency [12] | outcome [6] | outcome [13] | outcome [14] | Potency [19]

CN(C)CCC=C1c2ccccc2CCc2ccccc21
inactive: outcome [7] | Potency [8] | Potency [5] | outcome [9] | outcome [10] | outcome [11] | Potency [12] | outcome [6] | outcome [13] | outcome [14] | Potency [16]

CC(C)C(=O)c1c(C(C)C)nn2ccccc12
inactive: outcome [7] | Potency [8] | Potency [5] | outcome [9] | outcome [10] | Potency [12] | outcome [6] | outcome [13] | outcome [14]

CC(C)(C)c1onc(OCP(=O)(O)O)c1CC(N)C(=O)O (centres undefined)
inactive: outcome [7] | Potency [8] | outcome [9] | Potency [12] | outcome [6] | outcome [13]

C[C@]12C[C@H](O)[C@H]3[C@@H](CCC4=CC(=O)CC[C@@]43C)[C@@H]1CC[C@@H]2C(=O)CO
inactive: outcome [7] | Potency [8] | Potency [5] | outcome [9] | outcome [10] | outcome [11] | Potency [12] | outcome [6] | outcome [13] | outcome [14]

NC1[C@H]2CN(c3nc4c(cc3F)c(=O)c(C(=O)O)cn4-c3ccc(F)cc3F)C[C@@H]12 (some centres undefined)
inactive: Potency [2] | outcome [3] | Potency [4]

N[C@H](C(=O)O)c1ccc(O)cc1
inactive: Potency [2] | outcome [3] | Potency [4]

CC(C)NC[C@H](O)c1ccc(O)c(O)c1
inactive: Potency [15]

Cc1cc(N)c2ccccc2[n+]1CCCCCCCCCC[n+]1c(C)cc(N)c2ccccc21
active: Potency [15] 89.1 µM

C=Cc1c(C)c2cc3[nH]c(cc4nc(cc5nc(cc1[nH]2)C(C)=C5CCC(=O)O)C(CCC(=O)O)=C4C)c(C)c3C=C
active: Potency [20] 25.1 µM

CC(=O)c1ccc2c(c1)N(CCCN(C)C)c1ccccc1S2
inactive: max response [17] -6.13%

CNCCC(Oc1ccc(C(F)(F)F)cc1)c1ccccc1 (centres undefined)
active: Potency [17] 25.1 µM

CC1(C)CO[C@@H](CC(=O)O)CN1
inactive: Potency [5] | outcome [10] | outcome [11] | outcome [6]

CCOc1ccc2ccccc2c1C(=O)N[C@@H]1C(=O)N2[C@@H]1SC(C)(C)[C@@H]2C(=O)O
inactive: Potency [5] | outcome [10] | outcome [11] | outcome [6] | outcome [14]

Cn1cc[nH]c1=S
inactive: Potency [5] | outcome [10] | outcome [11] | outcome [6]

CCOC(CN1CCN(CC(C)C(=O)c2ccccc2)CC1)c1ccccc1 (centres undefined)
inactive: Potency [5] | outcome [10] | outcome [11] | outcome [6]

CC(COc1ccccc1)NC(C)C(O)c1ccc(O)cc1 (centres undefined)
inactive: Potency [5] | outcome [10] | outcome [11] | outcome [6] | outcome [14]

O=C(O)Cc1sc(-c2ccccc2)nc1-c1ccc(Cl)cc1
inactive: Potency [5] | outcome [10] | outcome [11] | outcome [6]
